Source: PubChem BioAssay AID1159580 (chemical genetic matrix, 2015)
Out of some 5,500 compounds screened, about 2,000 (36%) were called active. About 18% were inconclusive and are not listed. No stated cut-off is given here; in the data, active means normalized growth mostly below about 0.91 (no sharp cut-off); inconclusive means no clear call, values can overlap the other calls; inactive means mostly above about 0.92. This is one part of the list.

Assay: chemical genetic growth profiling, strain panel (AID 1159580);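 further: tested at 20 µM; growth read once vehicle control cultures reached saturation at 30 °C; 1 = growth at the plate median or of vehicle wells; lower values mean less growth of the strain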
Settings: growth OD

Measured: normalized growth

Nc1ncnc2c1ncn2[C@@H]1O[C@H](CO)[C@@H](O)[C@H]1O
inactive: S. cerevisiae deletion strains, locus YJR066W, strain TOR1, active compounds read low 0.966 | S. cerevisiae deletion strains, locus YJR075W, strain HOC1, active compounds read low 0.99 | S. cerevisiae deletion strains, locus YKL009W, strain mrt4, active compounds read low 0.961 | S. cerevisiae deletion strains, locus YKL068W, active compounds read low 0.983 | S. cerevisiae deletion strains, locus YKL085W, strain MDH1 (second series), active compounds read low 0.965 | S. cerevisiae deletion strains, locus YKL085W, strain MDH1, active compounds read low 0.965 | S. cerevisiae deletion strains, locus YKL160W, strain elf1, active compounds read low 0.955 | S. cerevisiae deletion strains, locus YKR001C, strain vps1, active compounds read low 0.997 | S. cerevisiae deletion strains, locus YKR026C, strain gcn3, active compounds read low 0.987 | S. cerevisiae deletion strains, locus YKR091W, strain srl3, active compounds read low 0.994 | S. cerevisiae deletion strains, locus YLL001W, strain dnm1, active compounds read low 0.922 | S. cerevisiae deletion strains, locus YLL026W, active compounds read low 0.99 | S. cerevisiae deletion strains, locus YLL041C, strain sdh2, active compounds read low 0.99 | S. cerevisiae deletion strains, locus YLR027C, strain aat2, active compounds read low 0.994 | S. cerevisiae deletion strains, locus YLR039C, strain RIC1, active compounds read low 0.95 | S. cerevisiae deletion strains, locus YLR058C, strain SHM2, active compounds read low 0.971 | S. cerevisiae deletion strains, locus YLR102C, strain apc9, active compounds read low 0.978 | S. cerevisiae deletion strains, locus YLR113W, strain HOG1, active compounds read low 1.01 | S. cerevisiae deletion strains, locus YLR221C, strain rsa3, active compounds read low 0.95 | S. cerevisiae deletion strains, locus YLR258W, strain gsy2, active compounds read low 0.975 | S. cerevisiae deletion strains, locus YLR262C, strain YPT6 (second series), active compounds read low 0.974 | S. cerevisiae deletion strains, locus YLR262C, strain YPT6, active compounds read low 0.913 | S. cerevisiae deletion strains, locus YLR268W, strain sec22, active compounds read low 1 | S. cerevisiae deletion strains, locus YLR320W, strain mms22, active compounds read low 0.939 | S. cerevisiae deletion strains, locus YLR330W, strain CHS5, active compounds read low 0.993 | S. cerevisiae deletion strains, locus YLR342W, strain FKS1 (second series), active compounds read low 1.03 | S. cerevisiae deletion strains, locus YLR342W, strain FKS1, active compounds read low 0.993 | S. cerevisiae deletion strains, locus YLR357W, strain rsc2, active compounds read low 0.983 | S. cerevisiae deletion strains, locus YLR370C, strain arc18, active compounds read low 0.967 | S. cerevisiae deletion strains, locus YLR371W, strain rom2, active compounds read low 0.978 | S. cerevisiae deletion strains, locus YLR384C, strain iki3, active compounds read low 0.982 | S. cerevisiae deletion strains, locus YLR418C, strain cdc73, active compounds read low 0.945 | S. cerevisiae deletion strains, locus YML016C, strain PPZ1, active compounds read low 0.987 | S. cerevisiae deletion strains, locus YML032C, strain rad52, active compounds read low 0.949 | S. cerevisiae deletion strains, locus YML120C, strain ndi1, active compounds read low 0.952 | S. cerevisiae deletion strains, locus YML124C, strain tub3, active compounds read low 0.988 | S. cerevisiae deletion strains, locus YMR058W, strain fet3, active compounds read low 0.995 | S. cerevisiae deletion strains, locus YMR078C, strain ctf18, active compounds read low 0.972 | S. cerevisiae deletion strains, locus YMR125W, strain sto1, active compounds read low 0.982 | S. cerevisiae deletion strains, locus YMR129W, active compounds read low 0.995 | S. cerevisiae deletion strains, locus YMR205C, strain PFK2, active compounds read low 0.944 | S. cerevisiae deletion strains, locus YMR223W, strain ubp8, active compounds read low 0.956 | S. cerevisiae deletion strains, locus YMR231W, strain pep5, active compounds read low 0.992 | S. cerevisiae deletion strains, locus YMR263W, strain SAP30, active compounds read low 0.982 | S. cerevisiae deletion strains, locus YMR307W, strain GAS1, active compounds read low 0.98 | S. cerevisiae deletion strains, locus YNL067W, strain RPL9B, active compounds read low 0.967 | S. cerevisiae deletion strains, locus YNL071W, strain lat1, active compounds read low 1 | S. cerevisiae deletion strains, locus YNL153C, strain GIM3, active compounds read low 0.98 | S. cerevisiae deletion strains, locus YNL183C, strain NPR1, active compounds read low 0.975 | S. cerevisiae deletion strains, locus YNL209W, strain ssb2, active compounds read low 0.988 | S. cerevisiae deletion strains, locus YNL233W, strain BNI4, active compounds read low 0.991 | S. cerevisiae deletion strains, locus YNL248C, strain rpa49, active compounds read low 1.01 | S. cerevisiae deletion strains, locus YNL250W, strain rad50, active compounds read low 0.978 | S. cerevisiae deletion strains, locus YNL271C, strain bni1, active compounds read low 0.979 | S. cerevisiae deletion strains, locus YNL298W, strain CLA4, active compounds read low 0.963 | S. cerevisiae deletion strains, locus YNL307C, strain MCK1, active compounds read low 0.978 | S. cerevisiae deletion strains, locus YNL322C, strain KRE1 (second series), active compounds read low 0.978 | S. cerevisiae deletion strains, locus YNR049C, strain mso1, active compounds read low 0.982 | S. cerevisiae deletion strains, locus YNR052C, strain pop2, active compounds read low 0.977 | S. cerevisiae deletion strains, locus YOL006C, strain TOP1, active compounds read low 1.02 | S. cerevisiae deletion strains, locus YOL012C, strain htz1 0.737 | S. cerevisiae deletion strains, locus YOL147C, strain pex11, active compounds read low 0.987 | S. cerevisiae deletion strains, locus YOR001W, strain rrp6, active compounds read low 1.02 | S. cerevisiae deletion strains, locus YOR061W, strain CKA2, active compounds read low 0.96 | S. cerevisiae deletion strains, locus YOR069W, strain VPS5, active compounds read low 0.99 | S. cerevisiae deletion strains, locus YOR070C, strain gyp1, active compounds read low 0.987 | S. cerevisiae deletion strains, locus YOR080W, strain dia2, active compounds read low 0.995 | S. cerevisiae deletion strains, locus YOR083W, strain WHI5, active compounds read low 0.96 | S. cerevisiae deletion strains, locus YOR106W, strain vam3, active compounds read low 0.971 | S. cerevisiae deletion strains, locus YOR136W, strain idh2, active compounds read low 0.982 | S. cerevisiae deletion strains, locus YOR144C, strain elg1, active compounds read low 0.978 | S. cerevisiae deletion strains, locus YOR184W, strain ser1, active compounds read low 0.967 | S. cerevisiae deletion strains, locus YOR231W, strain MKK1, active compounds read low 1.03 | S. cerevisiae deletion strains, locus YOR265W, strain rbl2, active compounds read low 0.983 | S. cerevisiae deletion strains, locus YOR270C, strain vph1, active compounds read low 0.966 | S. cerevisiae deletion strains, locus YOR290C, strain snf2, active compounds read low 0.955 | S. cerevisiae deletion strains, locus YOR316C, strain cot1, active compounds read low 0.978 | S. cerevisiae deletion strains, locus YPL051W, strain arl3, active compounds read low 0.988 | S. cerevisiae deletion strains, locus YPL078C, strain atp4, active compounds read low 0.969 | S. cerevisiae deletion strains, locus YPL106C, strain sse1, active compounds read low 0.955 | S. cerevisiae deletion strains, locus YPL240C, strain hsp82, active compounds read low 0.998 | S. cerevisiae deletion strains, locus YPL241C, strain CIN2, active compounds read low 0.99 | S. cerevisiae deletion strains, locus YPL256C, strain CLN2, active compounds read low 0.982 | S. cerevisiae deletion strains, locus YPR119W, strain clb2, active compounds read low 0.984 | S. cerevisiae deletion strains, locus YPR141C, strain kar3, active compounds read low 0.972 | S. cerevisiae deletion strains, locus YPR163C, strain tif3, active compounds read low 0.969 | S. cerevisiae deletion strains, locus YPR167C, strain met16, active compounds read low 0.963 | S. cerevisiae deletion strains, strain wtn01, active compounds read low 1.02 | S. cerevisiae strains, strain wild type, active compounds read low 0.989
